Data from PubChem BioAssay (EPA / NIEHS).
Several values for one entry are separate records, joined by “and”; a condition that tells them apart may be missing. Identical values can stand only once. Results filed as inconclusive are left out. Where a structure was tested more than once in an assay, its records may differ in their call. Activity calls are given as the source filed them. How the source made its calls, unless noted: active means hit-call score of the fitted dose curve at least 0.9, where 1 is the maximum; inactive means score below 0.9.

How the values were obtained:
[1] = read-out: Interleukin-8 (IL8), CXCL8 (gene 3576); test: BSK_BE3C_IL8: BioMAP Diversity Plus: BE3C Assay for Interleukin-8 (IL8) Biomarker Activity (AID 2284280); conditions: primary human bronchial epithelial cells
Procedure, shortened: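 Primary human bronchial epithelial cells (BE3C system) exposed 24 h; IL-8 measured by ELISA and fitted in positive direction versus DMSO. Overt cytotoxicity assessed by SRB total-protein staining in parallel cultures.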

[2] = read-out: Epidermal growth factor receptor (EGFR), EGFR (gene 1956); test: BSK_BE3C_EGFR: BioMAP Diversity Plus: BE3C Assay for Epidermal growth factor receptor (EGFR) Biomarker Activity (AID 2284281); conditions: primary human bronchial epithelial cells
Procedure, shortened: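 Human primary bronchial epithelial cells (BE3C system) dosed with chemicals; EGFR measured by ELISA at 24 h, fitted in the positive direction relative to DMSO. Cytotoxicity tracked in parallel cultures by SRB total-protein staining.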

[3] = read-out: KRT18 (gene 3875); test: BSK_BE3C_Keratin818: BioMAP Diversity Plus: BE3C Assay for Keratin 818 Biomarker Activity (AID 2284282); conditions: primary human bronchial epithelial cells
Procedure, shortened: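 Chemicals are added to human lung bronchial epithelial primary cells (BE3C system) and incubated 24 h. Keratin 8/18 is then measured by ELISA, with parallel SRB total-protein staining gauging overt cytotoxicity.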

[4] = read-out: Matrix Metallopeptidase 9 (MMP9), MMP9 (gene 4318); test: BSK_BE3C_MMP9: BioMAP Diversity Plus: BE3C Assay for Matrix Metallopeptidase 9 (MMP9) Biomarker Activity (AID 2284283); conditions: primary human bronchial epithelial cells
Procedure, shortened: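 Human primary bronchial epithelial cells in the BE3C system were dosed with compound for 24 h. MMP-9 was measured by ELISA, and the positive-direction response was fitted relative to DMSO as baseline. Parallel SRB staining gauged cytotoxicity.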

[5] = read-out: Plasminogen activator inhibitor-1 (PAI1), SERPINE1 (gene 5054); test: BSK_CASM3C_PAI1: BioMAP Diversity Plus: CASM3C Assay for Plasminogen activator inhibitor-1 (PAI1) Biomarker Activity (AID 2284284); conditions: primary human coronary artery smooth muscle cells;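 further: PAI-1 protein level measured by ELISA 24 h after dosing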
[6] = read-out: Monocyte Chemoattractant Protein-1 (MCP1), CCL2 (gene 6347); test: BSK_hDFCGF_MCP1: BioMAP Diversity Plus: hDFCGF Assay for Monocyte Chemoattractant Protein-1 (MCP1) Biomarker Activity (AID 2284285); conditions: primary human foreskin fibroblasts
Procedure, shortened: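 Human foreskin fibroblasts (hDFCGF system) were exposed to compound and secreted MCP-1 was measured by ELISA after 24 hours. Activity was fitted relative to DMSO. Cytotoxicity was checked by SRB total-protein staining in parallel cultures.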

[7] = read-out: Intercellular Adhesion Molecule 1 (ICAM1), ICAM1 (gene 3383); test: BSK_hDFCGF_ICAM1: BioMAP Diversity Plus: hDFCGF Assay for Intercellular Adhesion Molecule 1 (ICAM1) Biomarker Activity (AID 2284287); conditions: primary human foreskin fibroblasts
Procedure, shortened: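 Primary human foreskin fibroblasts (hDFCGF system) dosed with chemical; ICAM-1 quantified by ELISA at 24 h relative to DMSO. Parallel SRB total-protein staining to assess overt cytotoxicity.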

[8] = read-out: TIMP metallopeptidase inhibitor 2 (TIMP2), TIMP2 (gene 7077); test: BSK_hDFCGF_TIMP2: BioMAP Diversity Plus: hDFCGF Assay for TIMP metallopeptidase inhibitor 2 (TIMP2) Biomarker Activity (AID 2284289); conditions: primary human foreskin fibroblasts
Procedure, shortened: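 Primary human foreskin fibroblasts in the hDFCGF system, dosed for 24 h; TIMP-2 level measured by ELISA, fitted in the positive direction against DMSO; cytotoxicity checked in parallel by sulforhodamine B total protein staining.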

[9] = read-out: Thrombomodulin, THBD (gene 7056); test: BSK_LPS_Thrombomodulin: BioMAP Diversity Plus: LPS Assay for Thrombomodulin Biomarker Activity (AID 2284296); conditions: primary human HUVEC with PBMC
Procedure, shortened: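 Human umbilical vein endothelial cells co-cultured with PBMC and stimulated with LPS; cell-surface thrombomodulin measured by ELISA 24 hours after compound. Gain or loss versus DMSO; cytotoxicity checked by SRB staining in parallel cultures.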

[10] = IUF_NPC2a_radial_glia_migration_120hr: Leibniz Research Institute for Environmental Medicine (IUF) 120-hour Neural Progenitor Cell Migration Assay for Radial Glia Migration (NPC2a) (AID 2284298)
Procedure, shortened: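 Single 0.3 mm primary human fetal-cortex (GW 16-19) NPC spheres were plated on poly-D-lysine/laminin in N2 differentiation medium and exposed from day 0 for 120 h, half-medium refreshed day 3. Migration distance came from Hoechst nuclei-density imaging, relative to DMSO.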

[11] = IUF_NPC2a_radial_glia_migration_72hr: Leibniz Research Institute for Environmental Medicine (IUF) 72-hour Neural Progenitor Cell Migration Assay for Radial Glia Migration (NPC2a) (AID 2284299)
Procedure, shortened: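 Primary hNPC spheres, fetal brain GW 16-19, on PDL/laminin; DMEM/F12 3:1 + 1% N2. Compound dosed day 0, 7 conc. + SC, half-medium refresh day 3. 72 h brightfield, migration distance core-to-front (um), 4 directions averaged.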

[12] = IUF_NPC3_neuronal_differentiation_120hr: Leibniz Research Institute for Environmental Medicine (IUF) 120-hour Neuronal Differentiation Assay (NPC3) (AID 2284301)
Procedure, shortened: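 Human fetal (GW 16-19) neural progenitor spheres (0.3 mm) plated on poly-D-lysine/laminin in N2 differentiation medium, exposed 120 h at 37C with half-medium renewal day 3; 7 concentrations. TUBB3+ cells as % of Hoechst nuclei, CNN-identified; DMSO baseline.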

[13] = IUF_NPC4_neurite_length_120hr: Leibniz Research Institute for Environmental Medicine (IUF) 120-hour Neuronal Morphology Assay for Neurite Length (NPC4) (AID 2284302)
Procedure, shortened: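 Human fetal neural progenitor spheres (0.3 mm) plated on poly-D-lysine/laminin in N2 differentiation medium, exposed from day 0 for 120 h with half-medium refresh at day 3, 37C. Mean neurite length (um) of TUBB3-positive neurons from skeletonized immunostaining images; DMSO ≤0.1%.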

[14] = read-out: CD69, CD69 (gene 969); test: BSK_LPS_CD69: BioMAP Diversity Plus: LPS Assay for CD69 Biomarker Activity (AID 2284303); conditions: primary human HUVEC with PBMC
Procedure, shortened: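 Human umbilical vein endothelial cells co-cultured with PBMC under LPS stimulation, chemical exposure 24 h; cell-surface CD69 measured by ELISA and fitted in the positive direction versus DMSO.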

[15] = IUF_NPC5_oligodendrocyte_differentiation_120hr: Leibniz Research Institute for Environmental Medicine (IUF) 120-hour Oligodendrocyte Differentiation Assay (NPC5) (AID 2284304; active means hit-call score of the fitted dose curve at least 0.9, where 1 is the maximum;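 further: primary human fetal neural progenitor spheres plated to migrate and differentiate; share of O4-positive cells among Hoechst nuclei found by CNN image analysis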)
Procedure, shortened: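 Primary human fetal (GW 16-19) neural progenitor spheres (0.3 mm) plated on poly-D-lysine/laminin in N2 differentiation medium, exposed from day 0 for 120 h with half-medium refresh at day 3; O4-positive cells as percent of Hoechst nuclei, CNN-identified, versus DMSO.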

[16] = IUF_NPC4_neurite_area_120hr: Leibniz Research Institute for Environmental Medicine (IUF) 120-hour Neuronal Morphology Assay for Neurite Area (NPC4) (AID 2284305; active means hit-call score of the fitted dose curve at least 0.9, where 1 is the maximum)
Procedure, shortened: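 Human fetal neural progenitor spheres (0.3 mm) plated on poly-D-lysine/laminin in N2 differentiation medium, exposed 120 h (7 concentrations, DMSO ≤0.1%, half-medium refresh day 3). Fixed, TUBB3 immunostained; mean neurite area per neuron by Omnisphero skeletonization.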

[17] = IUF_NPC2-5_cytotoxicity_120hr: Cytotoxicity Assessment at 120 hours in the Leibniz Research Institute for Environmental Medicine (IUF) Neural Progenitor Cell Migration and Differentiation Assay (NPC2-5) (AID 2284307; active means hit-call score of the fitted dose curve at least 0.9, where 1 is the maximum;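 further: LDH released into supernatant as membrane damage marker via resorufin fluorescence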)
Procedure, shortened: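 Human fetal neural progenitor spheres (0.3 mm, GW 16-19 cortex) were plated on poly-D-lysine/laminin in N2 differentiation medium and exposed for 120 h, with half-medium refresh at day 3. LDH release into supernatant was read by resorufin fluorescence.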

[18] = IUF_NPC2-5_cell_number_120hr: Cell Number Assessment at 120 hours in the Leibniz Research Institute for Environmental Medicine (IUF) Neural Progenitor Cell Migration and Differentiation Assay (NPC2-5) (AID 2284308);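 further: count of Hoechst-stained nuclei in migration zone around plated human neural progenitor spheres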
Procedure, shortened: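 Primary human fetal neural progenitor spheres (GW 16-19, 0.3 mm) plated on poly-D-lysine/laminin in N2 differentiation medium, exposed from day 0 for 120 h with half-medium refresh at day 3; Hoechst-positive nuclei counted in migration area versus DMSO control.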

[19] = IUF_NPC2-5_viability_120hr: Viability Assessment at 120 hours in the Leibniz Research Institute for Environmental Medicine (IUF) Neural Progenitor Cell Migration and Differentiation Assay (NPC2-5) (AID 2284312)
Procedure, shortened: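 Human fetal neural progenitor spheres (0.3 mm) plated on poly-D-lysine/laminin in N2 differentiation medium, exposed 120 h with half-medium refresh at day 3. Viability by alamar blue resazurin fluorescence; 7 concentrations, DMSO max 0.1%.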

[20] = IUF_NPC1_cytotoxicity_72hr: Cytotoxicity Assessment at 72 hours in the Leibniz Research Institute for Environmental Medicine (IUF) Neural Progenitor Cell Proliferation Assay (NPC1) (AID 2284332; active means hit-call score of the fitted dose curve at least 0.9, where 1 is the maximum;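 further: rising LDH signal means more cytotoxicity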)
Procedure, shortened: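 Spheres of primary human neural progenitors are plated one per well on day 0 in growth-factor medium and dosed at once. After three days at 37C, supernatant LDH is measured fluorimetrically via resazurin reduction.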

[21] = CCTE_Mundy_HCI_iCellGluta_NOG_NeuronCount: CCTE's Neurite Outgrowth Assay in iCellGluta cells for Neuron Count, Mundy Lab (AID 2284340; active means hit-call score of the fitted dose curve at least 0.9, where 1 is the maximum;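 further: cells fixed about 48 h after compound addition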)
Procedure, shortened: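 Neuron count read by automated high-content imaging of Hoechst 33342 and betaIII-tubulin/Alexa Fluor-488 labelling in human iPSC glutamatergic neurons. Activity fitted relative to DMSO.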

[22] = CCTE_Mundy_HCI_iCellGluta_NOG_NeuriteCount: CCTE's Neurite Outgrowth Assay in iCellGluta cells for Neurite Count, Mundy Lab (AID 2284342; active means hit-call score of the fitted dose curve at least 0.9, where 1 is the maximum;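 further: chemical exposure about 48 hours starting 2 hours after plating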)

Measured: AC50

[Cd+2].[Cl-].[Cl-]
active: [2] 31.6 µM and 12.3 µM | [4] 32 µM and 27.7 µM | [5] 10.9 µM and 13.8 µM | [6] 4.82 µM and 1.76 µM | [7] 9.72 µM and 13.9 µM | [8] 3.97 µM and 2.93 µM | [10] 8.38 µM | [11] 8.95 µM | [12] 0.00342 µM | [13] 7.58 µM | [14] 7.19 µM | [15] 17.5 µM | [16] 15.6 µM | [17] 11.2 µM | [18] 4.7 µM | [19] 6.4 µM | [21] 15 µM | [22] 11.4 µM
inactive: [1] | [3] | [9] | [14] | [20]
